# The full list was thinned out, with hits kept by preference.
# ER stress surv = ER stress cell death inhibition; CSM14.1 thapsigargin ER stress survival, ATP luminescence; relative survival (cellular ATP), % at 15 µg/mL (by protocol); 0.33% of 48,000 active; AID 1010;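 active = survival measured by cellular ATP above 50% at 15 µg/ml in the first screen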;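 note: cell death triggered by about 15 µM thapsigargin; ATP read 24 h after thapsigargin was added; plate controls were thapsigargin with DMSO for no effect and DMSO without thapsigargin for full effect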
# Active calls of the source: *.
SMILES,ER stress surv
CCOc1ccc(-c2csc(/C(C#N)=C\Nc3cc(OC)ccc3OC)n2)cc1,12
C=CCN1C(=O)NC(=O)/C(=C/c2cc(OC)c(OC(C)=O)c(OC)c2)C1=O,8
COc1ccc(C2CC(=O)C3=C(C2)Nc2ccccc2NC3c2ccc(OC)c(OC)c2)cc1 (configuration not stated),12
CC1=NN(C(=O)C(C)(C)C)C(O)(c2ccccc2)C1 (configuration not stated),6
C/C(=N\N1CCN(c2ccccc2)CC1)c1ccc(F)cc1,-4
CN1CCc2c(sc3nc(SCC(=O)c4ccccc4)nc(N)c23)C1,-5
O=C(O)CCCCCN1C(=O)C(=O)/C(=C(/O)c2ccc(Cl)cc2)C1c1ccc(O)cc1 (configuration not stated),-4
O=C(N/C(=C/c1cccs1)c1nc2ccccc2[nH]1)c1ccccc1,-2
CCc1cc2c(N3CCN(Cc4ccc(Cl)cc4Cl)CC3)ncnc2s1,98*
O=C1CC(c2ccccc2)CC2=C1C(c1cccc(Br)c1)Nc1ccccc1N2 (configuration not stated),88*
COC(=O)c1ccc(C2Nc3ccccc3NC3=C2C(=O)CC(C)(C)C3)cc1 (configuration not stated),7
COc1ccc(C2CC(=O)C3=C(C2)Nc2ccccc2NC3c2cc(Br)ccc2OC)cc1OC (configuration not stated),112*
COc1ccc(C2CC(=O)C3=C(C2)Nc2ccccc2NC3c2ccccc2OC)cc1 (configuration not stated),3
COc1ccc(/C(N)=N/OC(=O)c2ccccc2F)cc1,4
CC1(C)OC2OC(C(=O)Nc3ccccc3)C3OC(C)(C)OC3C2O1 (configuration not stated),1
COc1ccc(C2CC(=O)C3=C(C2)Nc2ccccc2NC3c2ccc(F)c(Br)c2)cc1 (configuration not stated),15
O=C1CCCC2=C1C(c1ccc(F)cc1)Nc1ccc(C(=O)c3ccccc3)cc1N2 (configuration not stated),4
Cc1ccc(NC(=O)/C=C/c2ccccc2)c([N+](=O)[O-])c1,0
COc1cc(C2CC(=O)Nc3c2ccc2ccccc32)c(OC)cc1Br (configuration not stated),0
O=C(c1cccc(Cl)c1)N1CCN(c2cccc(Cl)c2)CC1,8
COc1ccccc1C(=O)N1CCN(Cc2ccccc2[N+](=O)[O-])CC1,3
CCOc1ccc(CN2CCN(C(=O)c3ccc([N+](=O)[O-])cc3)CC2)cc1,-2
COc1ccc(C2Nc3ccccc3NC3=C2C(=O)CC(C)(C)C3)cc1COc1ccc(F)cc1 (configuration not stated),61*
Cc1ccc(C2Nc3ccccc3NC3=C2C(=O)CC(c2ccc(Cl)cc2)C3)cc1 (configuration not stated),4
CCOc1cc(C2Nc3ccccc3NC3=C2C(=O)CC(c2ccc(OC)cc2)C3)ccc1OC(=O)C1CC1 (configuration not stated),2
SMILES,ER stress surv
COc1ccc(C2CC(=O)C3=C(C2)Nc2ccccc2NC3c2ccccc2)cc1 (configuration not stated),19
Cc1onc(-c2c(Cl)cccc2Cl)c1C(=O)Nc1cc(C(N)=O)cc(C(N)=O)c1,4
Cc1ccc(OCCOCCN2CCC(C)CC2)c(Cl)c1,-4
CCOc1ccccc1C1Nc2ccccc2NC2=C1C(=O)CC(c1ccc(OC)cc1)C2 (configuration not stated),19
Cn1cnnc1SCC(=O)NC(c1ccccc1)c1ccccc1,3
COc1ccc(C2CC(=O)C3=C(C2)Nc2ccccc2NC3c2ccc(-c3ccccc3)cc2)cc1OC (configuration not stated),6
O=C1CC(N2CCN(C(c3ccccc3)c3ccccc3)CC2)C(=O)N1c1ccc(F)cc1 (configuration not stated),12
CCOc1ccc(NC(=O)/C=C\C(=O)O)cc1,-10
Cc1ccc2c(c1)c1c(n2C)C(NC(N)=O)CCC1 (configuration not stated),2
CN(C)c1ccc(/C=C/C=N/NS(=O)(=O)c2ccc(C(C)(C)C)cc2)cc1,4
COc1ccc(Cl)cc1C(=O)Nc1nc(-c2ccc(Cl)cc2Cl)cs1,4
O=C(CN(c1cccc([N+](=O)[O-])c1)S(=O)(=O)c1ccccc1)NCc1ccco1,13
COc1ccc(C2CC(=O)NC(SCc3ccccc3)=C2C#N)cc1OCc1ccccc1 (configuration not stated),8
COc1ccc(CNC(=O)CN(c2cccc3ccccc23)S(C)(=O)=O)cc1,-1
COC(=O)C1=C(C)NC2=C(C(=O)CC(c3ccccc3)C2)C1c1ccc(Cl)cc1 (configuration not stated),0
Cc1ccc(-c2csc(NC(=O)c3ccc(Cl)cc3[N+](=O)[O-])n2)c(C)c1,10
COc1ccc(C2CC(=O)C3=C(C2)Nc2ccccc2NC3c2ccc(OCc3ccccc3)cc2)cc1 (configuration not stated),94*
CCn1c2ccccc2c2cc(CN3CCN(C(=O)c4ccc(OC)c(OC)c4)CC3)ccc21,122*
Cc1ccc(C2Nc3ccccc3NC3=C2C(=O)CC(c2ccccc2)C3)cc1 (configuration not stated),49
Cc1ccc(C(=O)Nc2ccc(S(=O)(=O)N3CCCC3)cc2)cc1,0
Cc1ccccc1OCC(=O)Nc1cc(Sc2ccccc2)cc([N+](=O)[O-])c1,14
CCCOc1ccc(C2Nc3ccccc3NC3=C2C(=O)CC(c2ccc(OC)c(OC)c2)C3)cc1 (configuration not stated),103*
COc1ccc(N=Cc2cccnc2)cc1,-8
Nc1sc2c(c1C(=O)Nc1ccccc1)CCCC2,0
CSc1ccc(C2Nc3ccccc3NC3=C2C(=O)CC(C)(C)C3)cc1 (configuration not stated),11
SMILES,ER stress surv
COc1ccc(C2CC(=O)C3=C(C2)Nc2ccccc2NC3c2ccc(OC(C)=O)c(OC)c2)cc1OC (configuration not stated),3
COc1ccc(C2CC(=O)C3=C(C2)Nc2ccccc2NC3c2cccc(O)c2)cc1 (configuration not stated),-4
CCN(CC)c1ccc(NC(=O)c2ccc(C(C)C)cc2)cc1,9
COc1ccc(C2CC(=O)C3=C(C2)Nc2ccccc2NC3c2cccc(F)c2)cc1OC (configuration not stated),2
CCCC(=O)NC(c1ccc(Cl)cc1)c1ccc2cccnc2c1O (configuration not stated),11
O=C1CCCC2=C1C(c1cccs1)Nc1ccc(C(=O)c3ccccc3)cc1N2 (configuration not stated),-2
O=C(Nc1ccc(O)c(-c2nc3ccccc3s2)c1)c1cccc(Cl)c1Cl,-1
CCC(NC(C)=O)c1ccc(Br)cc1 (configuration not stated),-5
COc1cccc(/C=C2/SC(=O)N(CNc3ccc(I)cc3)C2=O)c1,6
CC(NC(=O)C12CC3CC(CC(C3)C1)C2)C(=O)N1CCCC1 (configuration not stated),-4
COc1ccc(C(C)=O)cc1N1C(=O)C2C3C=CC(C3=C(c3ccccc3)c3ccccc3)C2C1=O (configuration not stated),77*
COc1ccc(C2C(C(=O)c3ccccc3)C(=O)CC(C)(O)C2C(=O)c2ccccc2)cc1 (configuration not stated),58*
Cc1ccc2c(c1)NC(c1ccc3c(c1)OCO3)C1=C(CC(c3ccccc3)CC1=O)N2 (configuration not stated),92*
CCCCOc1ccccc1C1Nc2ccccc2NC2=C1C(=O)CC(c1ccccc1)C2 (configuration not stated),53*
CC1(C)CC(=O)C2=C(C1)Nc1ccccc1N(C(=O)c1ccccc1)C2c1ccc(C#N)cc1 (configuration not stated),16
COc1ccc(-c2nc(-c3ccc(O)cc3)[nH]c2-c2ccc(OC)cc2)cc1,-10
O=C(/C=C/c1ccco1)Nc1ccc(C(=O)Nc2nccs2)cc1,-2
CCOC(=O)c1cnn(-c2ncnc3sc(CC)cc23)c1N,9
O=C(c1ccc(Cl)cc1)N1CCN(c2cccc(Cl)c2)CC1,-4
COc1cccc(-n2c(/C=C/c3cn(C)c4ccccc34)nc3ccccc3c2=O)c1,76*
CCn1c2ccccc2c2cc(CN3CCN(C(=O)c4ccncc4)CC3)ccc21,17
CCc1ccc(C2Nc3ccccc3NC3=C2C(=O)CC(c2ccc(OC)c(OC)c2)C3)cc1 (configuration not stated),89*
CCn1c2ccccc2c2cc(CN3CCN(C(=O)c4cc(OC)c(OC)c(OC)c4)CC3)ccc21,113*
COc1ccc(CC(=O)N2CCN(c3cccc(Cl)c3)CC2)cc1OC,7
COc1ccc(C2CC(=O)C3=C(C2)Nc2ccccc2NC3c2cc(OC)ccc2OC)cc1 (configuration not stated),1

# Assay outcomes as filed in PubChem BioAssay.
